Shown are actives, neighbours in structure and some others; about 6.6% of the full set was active somewhere.
KB-3-1 tox: qHTS assay for MDR1-selective chemotherapeutics: Primary screen using the parental adenocarcinoma cell KB-3-1; KB-3-1 viability, CellTiter-Glo ATP luminescence, 72 h; Potency, µM (titrated, usually from 46.1 µM), hits mostly cytotoxic; 400,000 tested, 1.4% active; also: % is scaled to controls: 0 for no effect and ±100 for the full control effect; nearly all actives have a fitted effect of over 60% in size
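KB-3-1 parental drug-naive adenocarcinoma cells in DMEM/10% FBS, incubated 72 h at 37 C with pin-transferred compounds across a concentration series. Viability by CellTiter-Glo luminescence; concentration-response curves fitted after normalization.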
RGS4 inh: Inhibitors of Regulator of G Protein Signaling (RGS) 4: qHTS; Regulator of G-protein signaling 4 (Homo sapiens), P49798; Transcreener GDP fluorescence polarization, RGS4-accelerated GTP hydrolysis; Potency, µM (highest dose often 114 µM), inactives show top-dose activity change, negative = inhibition, usual class: inhibitors; 390,000 tested, 0.039% active; AID 504845, 2011; also: % is scaled to controls: 0 for no effect and ±100 for the full control effect; nearly all actives have a fitted effect of over 75% in size
Target sequence (P49798 whole entry, looked up): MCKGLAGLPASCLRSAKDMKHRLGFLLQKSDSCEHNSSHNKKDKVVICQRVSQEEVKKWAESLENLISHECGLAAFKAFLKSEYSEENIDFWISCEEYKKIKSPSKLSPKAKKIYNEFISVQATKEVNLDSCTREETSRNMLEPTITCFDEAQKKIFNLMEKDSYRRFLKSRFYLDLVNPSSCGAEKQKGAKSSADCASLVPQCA
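MLSMR compounds (23 nl, pin-transferred) preincubated 10 min at room temperature with a 500nM (2x) first reagent, then RGS4 at 900nM (2x) plus Transcreener GDP mix added; fluorescence polarization (620/688 nm) read before and after 90 min at 30 °C.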
KB-V1 MDR tox: qHTS assay for MDR1-selective chemotherapeutics: Primary screen using the drug-selected MDR subline cells KB-V1 | KB-V1 MDR cells viability, CellTiter-Glo, 72 h | Potency, µM (doses to about 46.1 µM), usual class: cytotoxic | 400,000 tested, 3.4% active; also: % is scaled to controls: 0 for no effect and ±100 for the full control effect; nearly all actives have a fitted effect of over 60% in size
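Following 72 h at 37 degrees C with compound, KB-V1 cell viability was read by CellTiter-Glo luminescence, medium being phenol-red-free DMEM plus 10% FBS; concentration-response parameters came from normalized, curve-fitted qHTS data.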
MCF10A rerep: A quantitative high throughput screen for small molecules that induce DNA re-replication in MCF 10a normal breast cells | 350,000 tested, 2.9% active | Potency, µM (doses to about 46.1 µM), for inactives: top-dose activity, positive = re-replication, hits mostly activators | AID 624296, 2012 | MCF 10A DNA re-replication, Hoechst nuclear intensity, 48 h; also: % of control where 0% means no effect; nearly all actives have a fitted effect of over 50% in size
TSG101-PTAP inh: qHTS Assay for Iinhibitors of HIV-1 Budding by Blocking the Interaction of PTAP/TSG101; Fluorescence polarization, FITC-PTAP peptide / Tsg101 binding; Potency, µM (titrated, usually from 115 µM), without a hit: top-dose activity change, negative = inhibition, hits mostly inhibitors; 340,000 tested, under 10 active; active = well fitted inhibition curve with a large enough effect in the main read-out, with a control signal flat, not every such curve was filed as active; inconclusive = small, poorly fitted or top-dose-only effect, or effect the other way, or a change in a side signal; inactive = no such curve, though single readings can be large or run the other way; also: % of control where 0% means no effect
Target sequence (Q99816 whole entry, looked up): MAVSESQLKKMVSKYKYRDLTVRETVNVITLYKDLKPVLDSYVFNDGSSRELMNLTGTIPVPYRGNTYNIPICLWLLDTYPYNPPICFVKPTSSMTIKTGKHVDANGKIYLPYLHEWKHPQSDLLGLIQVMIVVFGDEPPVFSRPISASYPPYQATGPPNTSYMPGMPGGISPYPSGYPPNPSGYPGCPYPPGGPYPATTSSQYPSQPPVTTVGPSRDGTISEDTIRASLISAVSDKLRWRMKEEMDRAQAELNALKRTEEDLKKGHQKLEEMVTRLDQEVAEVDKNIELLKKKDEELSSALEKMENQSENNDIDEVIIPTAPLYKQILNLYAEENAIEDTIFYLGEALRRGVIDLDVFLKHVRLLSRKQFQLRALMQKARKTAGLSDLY
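FP read-out: FITC-PTAP peptide, 50 nM final, binding Tsg101 binding domain, 10 uM final; 20 min, r.t.; 10 mM HEPES pH 7.5, 0.15 M NaCl, 0.01% Tween 20, 3 mM EDTA, 0.1 mM TCEP.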
SW480 rereplic: A quantitative high throughput screen for small molecules that induce DNA re-replication in SW480 colon adenocarcinoma cells | Potency, µM (top dose mostly 46.1 µM), for inactives: at the highest dose re-replication activation, hits mostly activators | SW480 DNA re-replication, Hoechst DNA content imaging, 48 h | 340,000 tested, 1.8% active; also: % of control where 0% means no effect; nearly all actives have a fitted effect of over 55% in size
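Hoechst fluorescence of nuclei (405 nm excitation, 500-530 nm emission) measured by plate-scanning imager after 48 hr compound exposure at 37 C; re-replication scored as increased number of nuclei with elevated intensity.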
An asterisk follows results filed as active; i = inactive; ? = inconclusive; nt = not tested or not shown; [ ] = dose if it differs, or a comment. Unless noted, calls follow the shape of the dose curve; as a rule, active = well fitted curve in the direction sought with a large enough effect; inconclusive = small, poorly fitted or top-dose-only effect, or another doubt; inactive = no such curve, though single readings can be large; an effect the other way counts as inactive or inconclusive. Potency is read from the fitted curve at half-maximal effect.

SMILES | KB-3-1 tox | RGS4 inh | KB-V1 MDR tox | MCF10A rerep | TSG101-PTAP inh | SW480 rereplic
COc1cccc(CNC(=O)c2ccc3c(c2)N(Cc2ccc(F)cc2Cl)C(=O)c2ccccc2S3)c1 | nt | 14% | nt | nt | nt | nt
CC(C)(C)n1ncc2c(=O)n(CC(=O)c3ccccc3)cnc21 | i | 14% | 15µM* | 0% | -5% | -7%
COc1cccc(CN(C(=O)Cc2c[nH]c3ccccc23)C(C(=O)NC2CCCCC2)c2ccc(C)o2)c1 (configuration not stated) | ? | -3% | 21µM* | 6% | -2% | ?
O=C(CN1C(=O)NC2(CCCCC2)C1=O)N1CCN(S(=O)(=O)c2ccccc2)CC1 | i | 4% | i | ? | -10% | -3%
O=C(O)c1ccc(Cl)c(S(=O)(=O)N(Cc2ccccc2)c2ccc(F)cc2)c1 | i | 2% | ? | ? | -10% | 2%
CN(C)S(=O)(=O)Oc1ccsc1C(=O)Nc1ccccc1Cl | i | 51% | i | ? | -7% | 1%
Cc1nc(N=C(N)N)nc2ccccc12 | 8.2µM* | 6% | ? | 17% | -1% | 13%
CCc1nnc(NC(=O)CSc2nnc(-c3cc4ccccc4cc3O)n2CC)s1 | i | -39% | i | 15% | -1% | 1%
CCN(CC)S(=O)(=O)c1cccc(C(=O)N[C@H](C(=O)Nc2nc3ccc(F)cc3s2)C(C)C)c1 | 15µM* | 22% | 5.8µM* | ? | -3% | ?
CCN1CCc2c(sc(NC(=O)c3ccc(S(=O)(=O)N4CCCC4)cc3)c2C(=O)NC)C1 | ? | ? | ? | 18µM* | -7% | ?
C/C(=N\NC(N)=S)c1ccc2c(c1)OCCO2 | ? | -15% | ? | 0% | -2% | -9%
Cc1ccc(CNC(=O)Cn2cc(S(=O)(=O)Cc3cccc(Cl)c3)c3ccccc32)cc1 | i | -10% | i | nt | nt | nt
CCOC(=O)C1CCCN(C(=O)Cn2ncn3c(cc4sc(CC)cc43)c2=O)C1 (configuration not stated) | nt | -13% | nt | nt | nt | nt
Cc1cccc(NC(=S)N/N=C/c2cccc(O)c2)c1C | 3.3µM* | 24% | 6.5µM* | ? | -3% | 7.3µM*
CC(=O)c1ccc(OCCCC(=O)Nc2ccc3c(c2)OCCO3)cc1 | i | 12% | i | 8% | 0% | -7%
COc1ccc(-c2ccc(C(=O)C3CC3)cc2)cc1 | i | 4%[56.9 µM] | ? | 6% | 1% | -1%
COC(=O)Cn1c(CN2CCc3ccccc3C2)nc2c1c(=O)n(C)c(=O)n2C | i | -13% | i | 0% | -7% | -9%
Cc1nc2ccn(Cc3cccs3)c(=O)c2cc1C(=O)N1CCN(c2ccccc2)CC1 | i | -7% | i | nt | nt | nt
CCN1C(=O)S/C(=C/c2ccsc2)C1=O | i | 43% | i | ? | -8% | 6%
Cc1cccc(C)c1NC(=O)C(Cl)=C(Cl)Cl | 18µM* | -37% | ? | 24% | 2% | ?
CCOc1ccc(CCNc2nc3c(c(=O)n(C)c(=O)n3C)n2CC)cc1OCC | 15µM* | 2% | ? | 0% | -7% | -1%
CCC(C)NC(=O)c1c(N)n(/N=C/c2ccccn2)c2nc3ccccc3nc12 (configuration not stated) | i | -45% | 21µM* | ? | -9% | 16µM*
Cn1c(C(=O)OC(C(=O)NCc2ccco2)c2ccncc2)cc2sccc21 (configuration not stated) | i | -19% | 3.7µM* | 3% | -9% | 10%
CC(C)CC(N)c1csc(NC(=O)c2cc(C(C)(C)C)nn2Cc2ccccc2)n1 (configuration not stated) | ? | nt | 18µM* | nt | nt | nt
Cc1nn(-c2ccccc2)c(-n2cccc2)c1C(=O)N1CCN(c2ccccc2)CC1 | i | -7% | i | nt | nt | nt
SMILES | KB-3-1 tox | RGS4 inh | KB-V1 MDR tox | MCF10A rerep | TSG101-PTAP inh | SW480 rereplic
O=C(CSc1nnc(CNc2ccc(F)cc2)o1)N1c2ccccc2Sc2ccccc21 | ? | -10% | 3.3µM* | 10% | -8% | -2%
CO/N=C\CC(=O)Nc1ccc(F)cc1 | i | -14% | i | -2% | -3% | 1%
COCc1cc(=O)[nH]c(Nc2nc3ccccc3o2)n1 | 7.1µM* | -13% | i | ? | -2% | ?
CCCCc1cc(=O)oc2cc(C)c3c(C(C)(C)C)coc3c12 | i | 0% | i | nt | nt | nt
COC(=O)c1ccc(C(=O)OC)c(NC(=O)N2CC3CCCN3c3ccccc32)c1 (configuration not stated) | i | -24% | i | nt | nt | nt
COc1cc(/C=N\Nc2ccc([N+](=O)[O-])cc2)ccc1OCC(=O)Nc1ccc(C)c(C)c1 | ? | 5% | i | 5.8µM* | ? | 21µM*
O=[N+]([O-])c1ccc2c(c1)C(N1CCN(CCO)CC1)Cc1ccc(F)cc1S2 (configuration not stated) | i | nt | i | nt | nt | nt
O=C(NCc1ccccc1F)C(=O)NCC(c1ccco1)S(=O)(=O)c1cccs1 (configuration not stated) | i | -14% | i | nt | nt | nt
COc1ccc(CN(C(=O)c2nsc(Cl)c2Cl)C(C(=O)NC2CCCCC2)c2ccc(OC)cc2)cc1 (configuration not stated) | i | -7% | 21µM* | 2% | -4% | 2%
CC1(C)CC(=O)C2=C(C1)OC1=C(C(=O)CC(C)(C)C1)C2c1ccc(O)cc1O | i | ? | i | ? | -11% | 3.2µM*
COC(=O)[C@@]12C[C@@H](CC(=O)NCc3ccccc3)C(=O)N(Cc3cccc4ccccc34)C1=CCC(C)(C)C2 | i | nt | ? | nt | nt | nt
O=C(C[N+]1(CCc2ccccc2)CCOCC1)c1cccc([N+](=O)[O-])c1 | i | nt | i | nt | nt | nt
CCc1nnc(NC(=O)c2sc3nc4c(cc3c2N)CCCCCC4)s1 | i | -42% | i | 18µM* | 1% | ?
COc1cccc(-n2c(C)nc3c(cnn3-c3ccc(C)cc3)c2=O)c1 | i | 38% | i | 0% | -3% | 3%
Ic1ccc(Nc2nc(NCCN3CCOCC3)nc(N3CCOCC3)n2)cc1 | i | nt | i | nt | nt | nt
O=C(NCC1CCCO1)C(c1cccs1)N(Cc1ccccc1)C(=O)c1ccc(-c2ccccc2)[nH]1 (configuration not stated) | i | 9% | 3.7µM* | 26% | 2% | 25%
CCOC(=O)c1c(C)[nH]c(C(=O)OCc2ccccc2)c1C | i | -14% | i | -1% | nt | -8%

Assay outcomes (PubChem BioAssay)
